Screening results deposited in PubChem by The Scripps Research Institute Molecular Screening Center.
Only some compounds are listed: those with a hit (about 2.3% of all), similar ones and a draw of the others.
CHO-K1 Ca antag: counter-screen for M1 antagonists: effect in parental CHO-K1 cells; inhibition, % at 3 µM; AID 602250; actives 0.6% (n = 360,000); ATP-induced calcium, Fluo-8 fluorescence;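 active = inhibition above a per-plate cutoff, the plate's mean sample inhibition plus 3 SD, cut at about 24% in these data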;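 also: 0% = DMSO plus EC80 ATP and 100% = DMSO alone without ATP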
M1 ag parental: counter-screen for M1 agonists: effect in parental CHO-K1 cells; Fluo-8 calcium fluorescence; scaled to maximal ATP response, vehicle zero; activation, % at 3 µM; actives 0.48% (n = 360,000); AID 602248; in the data active = activation above about 15%;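 also: untransfected CHO-K1 host cells lacking M1 receptor as counterscreen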
M1 ag: human M1 muscarinic receptor agonism; CHO-K1 hM1, Fluo-8 calcium fluorescence, agonist mode; 0% DMSO, 100% acetylcholine EC100; activation, % at 3 µM; actives 0.33% (n = 360,000); AID 588814; P11229;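 active = activation above the run's mean compound activation plus 3 SD, cut at about 16% in these data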;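 also: peak over basal fluorescence ratio within a 140 s kinetic read after compound addition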
Target sequence (P11229 whole entry, looked up): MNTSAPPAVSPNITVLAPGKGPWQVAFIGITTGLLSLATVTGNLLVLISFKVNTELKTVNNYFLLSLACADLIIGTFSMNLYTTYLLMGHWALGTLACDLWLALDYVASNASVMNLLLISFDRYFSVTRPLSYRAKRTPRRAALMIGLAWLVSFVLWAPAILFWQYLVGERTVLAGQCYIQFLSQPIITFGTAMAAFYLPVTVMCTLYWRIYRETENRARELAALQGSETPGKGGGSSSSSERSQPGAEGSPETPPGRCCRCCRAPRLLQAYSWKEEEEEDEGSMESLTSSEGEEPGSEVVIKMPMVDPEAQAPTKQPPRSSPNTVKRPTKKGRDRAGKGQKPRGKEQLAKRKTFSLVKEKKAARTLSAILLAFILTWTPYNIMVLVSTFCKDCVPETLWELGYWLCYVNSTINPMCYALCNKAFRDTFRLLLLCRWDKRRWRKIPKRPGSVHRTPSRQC
M1 PAM parental: counter-screen for M1 PAMs: effect in parental CHO-K1 cells. ATP EC20, Fluo-8 calcium fluorescence; 0% at ATP EC20, 100% at ATP max. activation, % at 3 µM. actives 0.02% (n = 360,000). AID 602247;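 active = activation above the run cutoff, the mean activation of all test compounds plus 3 SD, cut at about 40% in these data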;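 also: peak over basal fluorescence ratio in a 140 s read after ATP addition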
M1 PAM: potentiates human M1 receptor response to acetylcholine. P11229. CHO-K1 hM1, Fluo-8 calcium fluorescence, ACh EC20; 0% = ACh EC20, 100% = maximal ACh. activation, % at 3 µM. actives 0.088% (n = 360,000). AID 588819; in the data active = activation above about 19%, passing the limit was not always enough
CHRM1 antagonist: human CHRM1 antagonism; actives 1.3% (n = 360,000); P11229; CHO-K1 hM1, Fluo-8 calcium fluorescence, ACh EC80 antagonist; inhibition, % at 3 µM;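 active = percent inhibition above its own plate's cutoff, namely the mean of that plate's compound wells plus 3 SD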;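 also: peak over basal fluorescence ratio during 140 s after agonist addition; 0% = ACh EC80 plus DMSO and 100% = DMSO alone without agonist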
* marks the source's active call; other numbers are inactive results.

For CCCCCn1c(CN2CC(C)OC(C)C2)nc2c1c(=O)n(C)c(=O)n2C (stereo not drawn) the results were CHO-K1 Ca antag 24*, M1 ag parental 0, M1 ag 4, M1 PAM parental -8, M1 PAM 6 and CHRM1 antagonist -1.
CCOC(=O)C1=C(C)C(c2ccccc2OC)NC(=S)N1 (stereo not drawn) was read as CHO-K1 Ca antag -14, M1 ag parental 0, M1 ag -1, M1 PAM parental 14, M1 PAM 10 and CHRM1 antagonist -14.
NNC(=O)[C@H](Cc1ccccc1)NC(=O)NCCc1ccccc1 was read as CHO-K1 Ca antag -3, M1 ag parental -1, M1 ag -4, M1 PAM parental -12, M1 PAM -1 and CHRM1 antagonist -9.
CN(C)c1ccc(/C=N/NC(=O)CNC(=O)c2ccc3c(c2)OCCO3)cc1 was read as CHO-K1 Ca antag -3, M1 ag parental 0, M1 ag -7, M1 PAM parental 24, M1 PAM 0 and CHRM1 antagonist -1.
For CCCC(=O)N1CCCC(c2cc(C(=O)NCc3ccc(F)cc3)no2)C1 (stereo not drawn) the results were CHO-K1 Ca antag -1, M1 ag parental 0, M1 ag -5, M1 PAM parental 4, M1 PAM 9 and CHRM1 antagonist -11.
Screening O=C(NCC1CCCN(Cc2ccc3nonc3c2)C1)c1cccc(C(F)(F)F)c1 (stereo not drawn) returned CHO-K1 Ca antag -8, M1 ag parental 0, M1 ag -14, M1 PAM parental 22, M1 PAM 12 and CHRM1 antagonist -17.
`CCCCc1cc(=O)oc2cc(OCC(=O)NCCN3CCOCC3)ccc12` gave CHO-K1 Ca antag 4, M1 ag parental 0, M1 ag -2, M1 PAM parental 6, M1 PAM 5 and CHRM1 antagonist -7.
CCOC(=O)C1CCCN(Cc2nc(N)nc(Nc3ccccc3OC)n2)C1 (stereo not drawn) was read as CHO-K1 Ca antag -11, M1 ag parental 1, M1 ag 20*, M1 PAM parental 20, M1 PAM 15 and CHRM1 antagonist -9.
Screening Cc1cc(Cl)ccc1OCC(O)CNCCc1ccc(S(N)(=O)=O)cc1 (stereo not drawn) returned CHO-K1 Ca antag 2, M1 ag parental 1, M1 ag 0, M1 PAM parental -3, M1 PAM -16 and CHRM1 antagonist 43*.
`CCCCC1SC(N)=NC1=O` (stereo not drawn) gave CHO-K1 Ca antag -9, M1 ag parental 1, M1 ag 0, M1 PAM parental 5, M1 PAM 10 and CHRM1 antagonist -13.
Screening CC[C@H](C)Cc1cn([C@@H](CCCN=C(NC(=O)OC(C)(C)C)NC(=O)OC(C)(C)C)C(=O)NCCCCCCCCCCC(=O)N2CCN(C(=O)OC(C)(C)C)CC2)nn1 returned CHO-K1 Ca antag -7, M1 ag parental 1, M1 ag -9, M1 PAM parental 2, M1 PAM -27 and CHRM1 antagonist 29.
Screening CCOc1ccccc1NC(=O)C(OC(=O)c1cnc(C)cn1)c1ccccc1 (stereo not drawn) returned CHO-K1 Ca antag -12, M1 ag parental 0, M1 ag -3, M1 PAM parental 46*, M1 PAM 6 and CHRM1 antagonist -10.
`O=C(NCCN1CCOCC1)c1ccc2c(c1)N(Cc1ccc(Cl)cc1)C(=O)CS2` gave CHO-K1 Ca antag -23, M1 ag parental 3, M1 ag -11, M1 PAM parental -3, M1 PAM -29 and CHRM1 antagonist 28*.
`O=C1CSC(=Nc2ccc(Cl)cc2)N1Cc1ccco1` gave CHO-K1 Ca antag 29*, M1 ag parental 4, M1 ag -4, M1 PAM parental -20, M1 PAM -6 and CHRM1 antagonist 14.
Screening OC1(CC#CCN2CCCCC2)c2ccccc2-c2ccccc21 returned CHO-K1 Ca antag -11, M1 ag parental 1, M1 ag -7, M1 PAM parental 22, M1 PAM -27 and CHRM1 antagonist 55*.
CSCCC(NC(=O)c1ccco1)C(=O)NCC1CCCO1 (stereo not drawn) was read as CHO-K1 Ca antag -16, M1 ag parental 1, M1 ag 0, M1 PAM parental 13, M1 PAM 3 and CHRM1 antagonist -5.
For CCN1/C(=C/c2ccc3ccccc3[n+]2CC)C=Cc2ccccc21 the results were CHO-K1 Ca antag 32*, M1 ag parental 6, M1 ag 2, M1 PAM parental -1, M1 PAM -11 and CHRM1 antagonist 48*.
`Cc1cc(C)n(CC(=O)N2c3ccccc3Sc3ccc(C(F)(F)F)cc32)n1` gave CHO-K1 Ca antag 5, M1 ag parental 0, M1 ag -10, M1 PAM parental 4, M1 PAM -27 and CHRM1 antagonist 62*.
Screening CC(=O)Nc1ccc(NC(=O)CSc2nnc3ccc(-c4cccnc4)nn23)cc1 returned CHO-K1 Ca antag 4, M1 ag parental 0, M1 ag -1, M1 PAM parental -14, M1 PAM -8 and CHRM1 antagonist 20*.
`CNc1cc(C(=O)Nc2cccc(OCc3ccccc3)c2)ncn1` gave CHO-K1 Ca antag -19, M1 ag parental 1, M1 ag -2, M1 PAM parental 12, M1 PAM 5 and CHRM1 antagonist -6.
`COc1ccc(NC(=O)N[C@@H](Cc2ccccc2)C(=O)NN)cc1` gave CHO-K1 Ca antag -8, M1 ag parental 1, M1 ag -3, M1 PAM parental 25, M1 PAM 9 and CHRM1 antagonist -15.
For O=C(NCc1cnn(-c2ccccc2)c1)C1CCC(=O)N(C2CC2)C1 (stereo not drawn) the results were CHO-K1 Ca antag -2, M1 ag parental 0, M1 ag -1, M1 PAM parental 16, M1 PAM 7 and CHRM1 antagonist -3.
`O=C(C1COc2ccccc2O1)N1CCCCC1` (stereo not drawn) gave CHO-K1 Ca antag 24*, M1 ag parental -1, M1 ag -2, M1 PAM parental -20, M1 PAM -12 and CHRM1 antagonist 29.
O=C(NC1CCN(S(=O)(=O)c2cccc(Cl)c2)CC1)C1CCCCC1 was read as CHO-K1 Ca antag -11, M1 ag parental 0, M1 ag -6, M1 PAM parental 6, M1 PAM 10 and CHRM1 antagonist -5.
COC(=O)c1cc(OC)c(OC)cc1NC(=O)c1ccc(OC)cc1 was read as CHO-K1 Ca antag 26*, M1 ag parental 20*, M1 ag 0, M1 PAM parental -10, M1 PAM 8 and CHRM1 antagonist -10.
`CN1CCN(C(=O)Cn2ncc3c([nH]c4ccccc43)c2=O)CC1` gave CHO-K1 Ca antag -20, M1 ag parental -1, M1 ag -1, M1 PAM parental 13, M1 PAM 14 and CHRM1 antagonist -7.
For CC(Oc1ccccc1Cl)C(=O)Nc1ccc(S(=O)(=O)N2CCCC2)cc1 (stereo not drawn) the results were CHO-K1 Ca antag 0, M1 ag parental 4, M1 ag -3, M1 PAM parental 13, M1 PAM -27 and CHRM1 antagonist 91*.
